Reference: paper PMC10668032, “Altered binding affinity of SIX1-Q177R correlates with enhanced WNT5A and WNT pathway effector expression in Wilms tumor”
Over roughly 33,000 sequences, “e-score” has its median near -0.05; the highest 2% begin near 0.38. The sample as a whole holds a higher share of the highest values than the screen did.

Each sequence was assayed against T1, SIX1-Q177R homeodomain (human, UniProt Q15475 108-198, Q177R) (assay: universal protein binding microarray; Universal all-10-mer PBM (8x60K, AMADID 030236), 300 nM GST-tagged protein, Alexa Fluor 488 anti-GST; buffer, salt, pH and temperature not stated (as in Berger); high values mean tight binding). Conditions: protein: ivt; tags: N-terminal GST; dsDNA, one strand shown.
T1 sequence: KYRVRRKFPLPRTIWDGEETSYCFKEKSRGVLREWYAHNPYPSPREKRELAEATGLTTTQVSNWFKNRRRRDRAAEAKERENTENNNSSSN
How it was run: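 Duplicate protein binding microarrays (universal 'all 10-mer', 8×60K format) were incubated with GST-tagged homeodomains at 300 nM final concentration. Binding was quantified as 8-mer E-scores with the Universal PBM Analysis Suite.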
CACACTTA gave a binding signal of 0.204 ± 0.00443 E-score. ACACGGCG gave a binding signal of 0.359 ± 0.00453 E-score. In the case of CATTACAC, the binding signal is reported as 0.452 ± 0.0182 E-score. For CGTGTTGC, the binding signal was 0.333 ± 0.0224 E-score. Sequence CACCACGC has a binding signal of 0.2817 ± 0.00156 E-score. Sequence CACCTGCA has a binding signal of 0.213 ± 0.0191 E-score. ACTCCGTG showed a binding signal of 0.253 ± 0.00334 E-score. Sequence ACACTGGG has a binding signal of 0.412 ± 0.0164 E-score. ATGGTGTC showed a binding signal of 0.486 ± 0.00186 E-score. With GTTCCGTA the binding signal was 0.188 ± 0.0176 E-score. For AGCCGGTG, the binding signal was 0.282 ± 0.011 E-score. With ACGACCCC the binding signal was 0.244 ± 0.0306 E-score. Sequence GACTCCGA has a binding signal of 0.198 ± 0.0344 E-score. GGCGAGAC showed a binding signal of 0.168 ± 0.0212 E-score. With TGGTGCAA the binding signal was 0.169 ± 0.0456 E-score. CGGGAATA showed a binding signal of 0.181 ± 0.0131 E-score. Work on TACACTGA yielded a binding signal of 0.394 ± 0.0104 E-score. Sequence CCGACTCG has a binding signal of 0.159 ± 0.0511 E-score. AGGTATAA gave a binding signal of 0.17 ± 0.0346 E-score. ACACGCAC was tested, and the binding signal was 0.4052 ± 0.00394 E-score. With CCCCCTGA the binding signal was 0.277 ± 0.0278 E-score. In the case of ATGGAGAC, the binding signal is reported as 0.174 ± 0.0638 E-score. CAGCGTTA gave a binding signal of 0.187 ± 0.0162 E-score. Work on CCCCGGAG yielded a binding signal of 0.261 ± 0.00517 E-score. For ACACTCCG, the binding signal was 0.3884 ± 0.00235 E-score. CCGACACC showed a binding signal of 0.488 ± 0.0101 E-score. With CTTTGCAC the binding signal was 0.16 ± 0.0373 E-score. CAACACTA gave a binding signal of 0.34 ± 0.0042 E-score. With AGGTGACT the binding signal was 0.165 ± 0.006 E-score. For AACACGCG, the binding signal was 0.36 ± 0.0195 E-score. ACCATGGG was tested, and the binding signal was 0.162 ± 0.0492 E-score. ACACCTAT was tested, and the binding signal was 0.448 ± 0.00643 E-score. TATCGACA gave a binding signal of 0.212 ± 0.0495 E-score. CACCGTGC showed a binding signal of 0.3272 ± 0.00251 E-score. ATTGATAC gave a binding signal of 0.196 ± 0.00402 E-score. CACACGGA was tested, and the binding signal was 0.253 ± 0.0652 E-score. With CGCACCAG the binding signal was 0.17 ± 0.0676 E-score. ACGCCCAC gave a binding signal of 0.208 ± 0.00669 E-score. With CACCCCCG the binding signal was 0.325 ± 0.0496 E-score. CCCTTAAC showed a binding signal of 0.152 ± 0.0479 E-score. Work on AGTGTATC yielded a binding signal of 0.399 ± 0.0163 E-score. For CCGTTGAC, the binding signal was 0.16 ± 0.0161 E-score. AGTGTTGC was tested, and the binding signal was 0.321 ± 0.00542 E-score. AGGGTGGG showed a binding signal of 0.176 ± 0.00829 E-score. In the case of CCACCCGA, the binding signal is reported as 0.206 ± 0.00492 E-score. TGCACCCA was tested, and the binding signal was 0.153 ± 0.0378 E-score. In the case of ACTCCGGC, the binding signal is reported as 0.233 ± 0.0256 E-score. CGTGTGGC was tested, and the binding signal was 0.181 ± 0.00793 E-score. With GCGAGACA the binding signal was 0.249 ± 0.00462 E-score. With AGGGTAAC the binding signal was 0.176 ± 0.0073 E-score. GAGTACAC gave a binding signal of 0.4362 ± 0.00255 E-score. With AAGACACC the binding signal was 0.4713 ± 0.00312 E-score. With AGGCGACA the binding signal was 0.25 ± 0.0166 E-score. CACCCCGA showed a binding signal of 0.346 ± 0.0278 E-score. Work on ATATATAC yielded a binding signal of 0.154 ± 0.00578 E-score. With GGGTACTA the binding signal was 0.224 ± 0.00292 E-score. In the case of AATCTACA, the binding signal is reported as 0.22 ± 0.0213 E-score. In the case of ACCACACA, the binding signal is reported as 0.196 ± 0.00984 E-score. Work on CGTGTCCC yielded a binding signal of 0.398 ± 0.0161 E-score. CGTGTCTA gave a binding signal of 0.405 ± 0.0182 E-score. In the case of CCCCCAAG, the binding signal is reported as 0.227 ± 0.0377 E-score. In the case of GATTAACA, the binding signal is reported as 0.162 ± 0.0238 E-score. Sequence ACCCACGC has a binding signal of 0.171 ± 0.00328 E-score. CCCTGTAC showed a binding signal of 0.173 ± 0.0309 E-score. In the case of CCCGCCGG, the binding signal is reported as 0.245 ± 0.0587 E-score. Work on CTGGAGTC yielded a binding signal of 0.1843 ± 0.00156 E-score. For GTGTCGCA, the binding signal was 0.442 ± 0.0148 E-score. CACCATGC gave a binding signal of 0.297 ± 0.00858 E-score. With CACCCTGA the binding signal was 0.339 ± 0.0238 E-score. For GAGTACCC, the binding signal was 0.173 ± 0.00951 E-score. Sequence GGCACCAC has a binding signal of 0.215 ± 0.0174 E-score. CCCGCACC was tested, and the binding signal was 0.197 ± 0.0395 E-score. Work on GTTCGGGA yielded a binding signal of 0.15 ± 0.0437 E-score. CGCCACCC showed a binding signal of 0.19 ± 0.0435 E-score. For AACCCAGA, the binding signal was 0.214 ± 0.0243 E-score. Sequence ACCACCCT has a binding signal of 0.183 ± 0.0205 E-score. ACGCGGTG showed a binding signal of 0.334 ± 0.012 E-score. CGATACCC gave a binding signal of 0.411 ± 0.012 E-score. CACTCGGA was tested, and the binding signal was 0.177 ± 0.0507 E-score. In the case of ACACGGGG, the binding signal is reported as 0.4516 ± 0.00397 E-score. GTGAAATA showed a binding signal of 0.172 ± 0.00835 E-score. ATAGTATA gave a binding signal of 0.175 ± 0.0632 E-score. Sequence AACACTGG has a binding signal of 0.37323 ± 0.000191 E-score. Sequence GAGTAACA has a binding signal of 0.24 ± 0.0048 E-score. GTAACACA gave a binding signal of 0.223 ± 0.0443 E-score. Work on AGGTGCGG yielded a binding signal of 0.187 ± 0.0153 E-score. Sequence ACTATGTG has a binding signal of 0.17 ± 0.0249 E-score. CCAAGCGG showed a binding signal of 0.162 ± 0.00467 E-score. AGGCGGGG gave a binding signal of 0.159 ± 0.0183 E-score. With ACTGGGTG the binding signal was 0.319 ± 0.0299 E-score. GGAGTAAA gave a binding signal of 0.222 ± 0.0733 E-score. In the case of CTCGTGTA, the binding signal is reported as 0.398 ± 0.00843 E-score. Work on CGGGGTTA yielded a binding signal of 0.22 ± 0.0181 E-score. Work on ACGCGTCC yielded a binding signal of 0.174 ± 0.00808 E-score. Work on GTCGTGCA yielded a binding signal of 0.181 ± 0.0113 E-score. Sequence GCCGACAC has a binding signal of 0.422 ± 0.0235 E-score. With TGTAGACA the binding signal was 0.2571 ± 0.000438 E-score. With CGACACGA the binding signal was 0.421 ± 0.0189 E-score. For ACGCGGGC, the binding signal was 0.164 ± 0.0117 E-score. TAGTGTCA gave a binding signal of 0.454 ± 0.00792 E-score. ACACGTAC gave a binding signal of 0.353 ± 0.00478 E-score. ACACGCCC gave a binding signal of 0.4216 ± 0.00148 E-score. With AACGAGTG the binding signal was 0.189 ± 0.0329 E-score. CACGACTC gave a binding signal of 0.304 ± 0.00378 E-score. Sequence ATCCCCTC has a binding signal of 0.196 ± 0.00519 E-score. Sequence CACACGAC has a binding signal of 0.237 ± 0.00357 E-score. For AGCACCAA, the binding signal was 0.196 ± 0.00899 E-score. GCCTACGC gave a binding signal of 0.167 ± 0.0292 E-score. In the case of CAAGTGTA, the binding signal is reported as 0.392 ± 0.0272 E-score. CCCGATCC showed a binding signal of 0.2392 ± 0.00171 E-score.
